Where “and” joins values, the source holds several entries; their conditions need not be identical. Equal entries are not always repeated. About 83,000 compounds went through this panel and 20% of them were active in at least one assay; those are over-represented in the sample as a whole.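 48-hour exposure, single concentration, 96-well plates; percent growth endpoint where 0 means no net growth. Active: below 10.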 Values without a mark were called inactive. Calls of active or inactive are those of the source.

For this test, the system named is MDA-MB-468 breast. Nature of the test: NCI-60 one-dose screen, 48 h (100 = growth as untreated, 0 = no growth, -100 = all killed). As to conditions: 10 µM unless noted.
Take `Cn1ncc(Cl)c1-c1cc(C(=O)N[C@H](CN)Cc2ccc(F)c(F)c2)oc1Cl`: the growth is -69.6% (active).

Consider `O=CN/N=C/c1ccc(Cl)c([N+](=O)[O-])c1`, for which the growth is -11.6% (active).

For `CC1(C)CC2=C3C=C[C@@H]4[C@@]5(C)CC[C@H](O)C(C)(C)[C@@H]5CC[C@@]4(C)[C@]3(C)CC[C@@]2(C(=O)O)CC1=O`, the growth is 81.4%.

Turning to `O=C(NCCCCO)c1cncnc1Nc1ccc2c(ccn2Cc2cccc(F)c2)c1`, the growth is 67%.

For `NC(=O)SCC(=O)Nc1ccccc1-c1ccccc1`, the growth is 99.9%.

Take `O=C1/C(=C/c2ccc([N+](=O)[O-])cc2)SC(=Nc2ccccc2)N1Nc1ccccc1`: the growth is 87.8%.

Consider `NCCCNc1nc2ccccc2c2c(=O)c3cc(C(F)(F)F)ccc3sc12`, for which the growth is -49.1% (active).

`C=C(C)[C@@H]1CC[C@]2(C)[C@H](CC=C3[C@@H]4CC(C)(C)CC[C@]4(C(N)=O)CC[C@]32C)[C@@]1(C)CCC#N`: the growth was 15.1%.

Take `O=[N+]([O-])/C(=C/c1ccccc1)c1ccccc1`: the growth was 99%.

For `COc1cccc(-c2nc(-c3ccc(NC(=O)OC(C)C)cc3)[nH]c2-c2ccnc(Br)c2)c1`, the growth is 18.2%.

With `O=C(O)c1ccc(NC(=O)c2cccc(Nc3ccnc(C(F)(F)F)c3)c2)cc1`, the growth is 108%.

Regarding `Fc1ccc(Nc2nc(Nc3ccc(-c4nc5ccccc5[nH]4)cc3)c3cn[nH]c3n2)cc1`, the growth is -22.1% (active).

`Oc1cccnc1CN1CCCC1`: the growth is 104%.

For `O=C(Nc1ccc(Cl)cc1)c1cc2c(cc1O)[nH]c1ccccc12`, the growth is -17.6% (active).

For the compound `CCNC(=O)Oc1ccc(/C(=C(/C)c2ccc(OC)cc2)c2ccc(OCCN3CCCCCC3)cc2)cc1`, the growth was 38.3%.

With `CN1CCC2(CC1)N=C(SCC(=O)Nc1cnc3ccccc3c1)C(c1ccc(Br)cc1)=N2`, the growth is -43.8% (active).

For `NC(N)=Nc1ccc(Oc2ccc(Nc3ccc(Cl)c(C(F)(F)F)c3)cc2)cc1`, the growth was 22.2%.

`NC(=S)N/N=C(/CCN1CCCC1)CC(C1=C(O)C2=CCCCC2OC1=O)c1ccccc1` (stereo not given): the growth was 17.9%.

For the compound `COc1cc(C2C(C(=O)OCc3ccccc3)=C(C)NC(C)=C2C(=O)OCc2ccccc2)cc(OC)c1OC`, the growth was 11.6%.

In the case of `COc1cc2c(cc1OC)C1CCN3C(=O)CCC3N1CC2` (stereo not given), the growth is 107%.

Turning to `Cn1cc(-c2nnc(N)nc2-c2c[nH]c3ccc(F)cc23)c2cc(Br)ccc21`, the growth is -33.4% (active).

With `CC(=O)Nc1ccc(Cl)cc1Cl`, the growth was 90.1%.

On to `COc1cc(C(F)(F)F)ccc1-c1cc(-c2ccc(F)cc2)n[nH]1`, for which the growth was 75.6%.

`COc1ccccc1OCC(O)CO` (stereo not given): the growth was 114% and 92.9%.

In the case of `CC(=O)OC/C(C)=C\CC(C)COC(C)=O` (stereo not given), the growth is 98.5%.

For the compound `N#Cc1cnc2cc(OC[C@@H](O)CO)c(NC(=O)CC3CSSC3)cc2c1Nc1ccc(OCc2cccc(F)c2)c(Cl)c1`, the growth was -74.8% (active).

Turning to `COc1ccc(C2=NN(C(=O)c3ccc(S(C)(=O)=O)cc3)C(c3ccc(OC)c(OC)c3)C2)c(OC)c1` (stereo not given), the growth is 87%.

Take `N#Cc1ccc(/C=C/C(=O)c2ccccc2)cc1`: the growth is 43.5% and 48.9%.

For `CCOC(=O)CSc1c([N+](=O)[O-])ncn1C`, the growth is 91.1%.

As to `COc1ccc(-c2ccc3c(c2)sc2nc(-c4ccc(F)cc4)cn23)cc1`, the growth was 66.7%.

As for `Cc1cc(Br)c2nsnc2c1[N+](=O)[O-]`, the growth is -24.6% (active).

For the compound `CC[C@H](Nc1nc(N)nc(C)c1C#N)c1nc2cccc(NCCCCCC(=O)NO)c2c(=O)n1-c1ccccc1`, the growth was 11.7%.

For `O=C1OCC/C1=C\OCCCO/C=C1\CCOC1=O`, the growth is 92.8%.

As for `COc1ccc(N(C)c2nc(Cl)nc3cnn(C)c23)cc1`, the growth is 26.9%.

For the compound `Cn1cc(-c2nc(-c3c[nH]c4ncccc34)cs2)c2cc(F)ccc21`, the growth is -22.6% (active).

On to `C#C[C@]1(O)CC[C@H]2[C@@H]3CC=C4c5sc(-c6cccc(F)c6)nc5CC[C@]4(C)[C@H]3CC[C@@]21C`, for which the growth was 71.1%.

As for `NC(Cc1ccc(O)c([N+](=O)[O-])c1)C(=O)O` (stereo not given), the growth was 101%.

For the compound `CC(C)c1ccc2occ(C=C3C(=O)NC(=O)NC3=O)c(=O)c2c1`, the growth is 96.9%.

Consider `C=CCn1c(SCC(=O)c2ccc(OC)cc2)nnc1-c1ccc(OC)cc1`, for which the growth is 90.6%.

Turning to `C=CC(C)(O)CC/C=C(\CO)C(=O)OC1C(C)OC(O[C@](C)(C=C)CC/C=C(\CO)C(=O)O[C@H]2C[C@@]3(C(=O)OC4OC(CO)C(O)C(O)C4OC4OC(C)C(OC5OC(CO)C(O)C5O)C(OC5OC(CO)C(O)C(O)C5O)C4O)C(CC2(C)C)C2=CCC4[C@@]5(C)CC[C@H](OC6OC(COC7OC(C)C(O)C(O)C7OC7OCC(O)C(O)C7O)C(O)C(O)C6NC(C)=O)C(C)(C)C5CC[C@@]4(C)[C@]2(C)C[C@H]3O)C(O)C1O` (stereo not given in full), the growth is 19.9%.

The values above are taken from PubChem BioAssay (NCI).
